Activity calls are given as the source filed them. Unless noted, the rule behind the calls is not given here.
Tests used:
[1] = system: XIP peptide (Xip251-270) binding; assay: small-molecule binders of XIP peptide, primary screen, biochemical, small-molecule microarray, fluorescence 635/667 nm, 0.1 µg/mL protein (AID 1182); conditions: fluorescent protein binding, 635 nm, higher = more signal, called active from +8 up or from −8 down
XIP peptide (Xip251-270) = assay: small-molecule binders of XIP peptide, primary screen, biochemical, small-molecule microarray, fluorescence 635/667 nm, 0.5 µg/mL protein (AID 1183); conditions: small-molecule microarray binding, fluorescence 635 nm; higher = more signal
[2] = Plasmodium falciparum growth inhibition, primary screen, strain 3D7, DAPI fluorescence, 100 nL (AID 1184);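 note: parasites grown inside human red blood cells in medium with human serum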; conditions: P. falciparum 3D7 growth, 3 d, higher = more signal
[3] = molecular target: Homeobox protein Hox-A13 (Mus musculus) (UniProt Q62424); assay: inhibitors of HoxA13-DNA binding, primary screen, biochemical, fluorescence polarization, labeled oligonucleotide (AID 1185); conditions: 15 min, higher = more signal, called active from +8 up or from −8 down
Homeobox protein Hox-A13 (Mus musculus), sequence (Q62424 whole entry, looked up): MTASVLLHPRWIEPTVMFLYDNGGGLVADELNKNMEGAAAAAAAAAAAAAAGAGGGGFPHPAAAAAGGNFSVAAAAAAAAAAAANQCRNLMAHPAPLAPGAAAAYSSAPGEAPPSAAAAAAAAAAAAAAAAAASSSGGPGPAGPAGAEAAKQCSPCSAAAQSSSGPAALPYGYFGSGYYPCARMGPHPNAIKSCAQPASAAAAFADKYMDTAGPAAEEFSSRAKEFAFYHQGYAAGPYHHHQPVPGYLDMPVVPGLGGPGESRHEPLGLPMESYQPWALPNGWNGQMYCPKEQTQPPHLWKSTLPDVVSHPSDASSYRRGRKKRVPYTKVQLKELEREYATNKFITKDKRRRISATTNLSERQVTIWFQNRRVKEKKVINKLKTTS

[4] = inhibitors of hydroxyurea-induced Chk1 phosphorylation, primary screen, imaging, HeLa, phospho-Chk1 antibody, percent positive cells (AID 1186); conditions: hydroxyurea-induced phospho-Chk1 immunofluorescence imaging, higher = more signal
[5] = inhibitors of hydroxyurea-induced Chk1 phosphorylation, primary screen, imaging, HeLa, phospho-Chk1 nuclear intensity (AID 1187); conditions: hydroxyurea-induced phospho-Chk1 immunofluorescence imaging, higher = more signal

SMILES | composite z-score [1] | composite z-score (XIP peptide (Xip251-270)) | z-score [2] | z-score [3] | z-score [4] | z-score [5]
COC(=O)C(CC#Cc1ccc2c(c1)[C@]1(C(=O)N2)[C@H](c2ccccc2OCCO)N2[C@H](c3ccccc3)[C@H](c3ccccc3)OC(=O)[C@H]2[C@@H]1C(=O)N1CCc2cc(OC)c(OC)cc2C1)C(=O)OC | -0.19 (inactive) | 0.621 | -2.19 | 3.17 (inactive) | -0.0586 (inactive) | -0.139 (inactive)
O=C1C[C@]2(c3ccc([N+](=O)[O-])cc3)C(=O)N(C3CC3)c3cc(CO)ccc3[C@H]2N1C1CCCCC1 | -0.217 (inactive) | 0.205 | 1.47 | -1.16 (inactive) | -0.214 (inactive) | -0.771 (inactive)
O=C1O[C@H](c2ccccc2)[C@H](c2ccccc2)N2[C@H]1[C@@H](C(=O)N1CCN(c3ncccn3)CC1)[C@]1(C(=O)Nc3ccc(C#CCCO)cc31)[C@H]2c1ccc(O)cc1 | -0.224 (inactive) | 0.726 | -0.707 | -2.81 (inactive) | -0.114 (inactive) | -0.212 (inactive)
CCOC(=O)C1=C[C@@H](C(C)(C)C)N(S(=O)(=O)c2ccc(C)cc2)[C@H]1c1ccc(C#N)cc1 | -0.331 (inactive) | 0.662 | -1.82 | -0.543 (inactive) | 0.892 (inactive) | 1.21 (inactive)
COc1ccc([Si](C)(C)[C@H]2[C@H](CC(=O)N3Cc4ccccc4C[C@H]3CO)O[C@@]3(C(=O)N(C)c4ccccc43)[C@@H]2C)cc1 | 0.958 (inactive) | 0.808 | -2.63 | -5.59 (inactive) | 0.227 (inactive) | 0.169 (inactive)
O=C1N(Cc2ccccc2)c2ccccc2C[C@@]12COC(c1ccc(OCCCO)cc1)=N2 | 1.45 (inactive) | 0.308 | -2.23 | -5.21 (inactive) | 0.0438 (inactive) | 0.311 (inactive)
CCCCC(O)C1C=CC2C(=O)N(c3ccccc3)C(=O)C2N1Nc1ccc([N+](=O)[O-])cc1 (stereo not given) | 0.0204 (inactive) | 0.598 | -0.496 | -4.62 (inactive) | 0.391 (inactive) | 0.501 (inactive)
COc1ccc(C(=O)Nc2ccc3c(c2)[C@@]2(O[C@H](CCO)[C@@H]([Si](C)(C)c4ccc(OC)cc4)[C@@H]2C)C(=O)N3Cc2ccccc2)cc1 | 0.396 (inactive) | 0.466 | -2.89 | -1.54 (inactive) | 0.0691 (inactive) | 0.518 (inactive)
C[C@@H]1NC(=O)C([C@@H](C)OCc2ccccc2)NC(=O)[C@@]23C(=O)N[C@@H](Cc4ccccc4)C2[C@H](C)[C@@]2(C)O[C@H]2C3/C=C/C/C=C\CNC1=O (stereo not given in full) | -0.501 (inactive) | -0.458 | 0.0074 | -7.4 (inactive) | -0.0202 (inactive) | -0.0344 (inactive)
[N-]=[N+]=Nc1ccccc1C[C@]1(C(=O)N2CCOCC2)N=C(c2ccc(OCCCO)cc2)O[C@H]1c1ccccc1N=[N+]=[N-] | 0.986 (inactive) | 0.721 | -2.32 | -3.58 (inactive) | -1.46 (inactive) | -2.06 (inactive)
C=CCN1Cc2ccccc2[C@H]2OC(c3ccc(OCCCO)cc3)=N[C@@]2(CCS(=O)(=O)c2ccccc2)C1=O | 1.61 (inactive) | 0.767 | -2.18 | -3.88 (inactive) | -0.163 (inactive) | -0.237 (inactive)
CCOC(=O)C[C@H]1[C@H](OC(=O)c2cc3ccccc3oc2=O)[C@@H](NC(=O)CC(C)C)c2cc(OCCCO)ccc2N1C(=O)Cc1ccc(OC)cc1 | 0.101 (inactive) | 0.686 | -2.45 | -4.83 (inactive) | 0.372 (inactive) | -0.268 (inactive)
CCCCC(O)C1C=CC2C(=O)N(c3ccccc3)C(=O)C2N1Nc1ccc(C#N)cc1 (stereo not given) | 1 (inactive) | 0.109 | 0.832 | -3.62 (inactive) | 0.194 (inactive) | 0.404 (inactive)
CCC(CC)C(O)C1C=CC2C(=O)N(c3ccccc3)C(=O)C2N1Nc1ccccc1F (stereo not given) | 0.977 (inactive) | -0.243 | -0.0776 | -3.13 (inactive) | -0.121 (inactive) | -0.175 (inactive)
C=C(COC)C(=O)CC[C@@H](OC(=O)c1ccccc1-c1ccccc1C(=O)O)c1ccc(OCCO)cc1 | 0.264 (inactive) | 0.666 | -0.61 | -5.88 (inactive) | -0.0419 (inactive) | 0.0533 (inactive)
COc1ccc([Si](C)(C)[C@H]2[C@H](CC(=O)N3Cc4ccccc4C[C@H]3CO)O[C@@]3(C(=O)N(C)c4c(Br)cc(C)cc43)[C@@H]2C)cc1 | 0.0621 (inactive) | 0.445 | -2.61 | -4.14 (inactive) | 0.18 (inactive) | -0.569 (inactive)
CN(C)CCCNC(=O)[C@@]1(C)c2ccccc2C(=O)N(Cc2ccc(OC(F)(F)F)cc2)[C@H]1c1ccc(CO)cc1 | 0.784 (inactive) | 0.778 | -1.94 | -1.98 (inactive) | 0.395 (inactive) | 0.0436 (inactive)
C=CCNC(=O)[C@@H]1[C@H]2C(=O)O[C@H](c3ccccc3)[C@H](c3ccccc3)N2[C@H](c2ccc(OCCO)cc2)[C@@]12C(=O)Nc1ccc(C#CC3(O)CCCCCC3)cc12 | 1.02 (inactive) | 0.774 | -1.73 | -1.92 (inactive) | -0.0427 (inactive) | -0.271 (inactive)
COc1ccc([Si](C)(C)[C@H]2[C@H](CCO)O[C@@]3(C(=O)N(Cc4cccc(N(C=O)c5ccccc5)c4)c4ccccc43)[C@@H]2C)cc1 | 0.293 (inactive) | 0.665 | -2.57 | -0.557 (inactive) | -1.73 (inactive) | -0.831 (inactive)
CCN(CC)c1ccc(N2CC=CC34O[C@@H]5C=CCCOC(=O)C5[C@H]3C(=O)N(C(C)CO)[C@@H]4C2=O)cc1 (stereo not given in full) | 0.587 (inactive) | 0.77 | 0.479 | -6.31 (inactive) | 1.74 (inactive) | 0.865 (inactive)
CC(C)NC(=O)[C@@]1(C)c2ccccc2C(=O)N(Cc2ccccc2)[C@H]1c1ccc(CO)cc1 | 0.0062 (inactive) | 0.875 | -0.321 | -2.37 (inactive) | -0.471 (inactive) | -0.429 (inactive)
COCCOC(=O)N1C(=O)[C@@]2(c3ccccc31)[C@H](C(=O)N1CCN(c3ncccn3)CC1)[C@H]1C(=O)O[C@H](c3ccccc3)[C@H](c3ccccc3)N1[C@@H]2c1ccccc1OCCO | 0.044 (inactive) | 0.597 | -1.99 | -1.77 (inactive) | -0.356 (inactive) | -0.484 (inactive)
CC(C)C(O)C1C=CC2C(=O)NC(=O)C2N1Nc1ccccn1 (stereo not given) | 0.163 (inactive) | 0.943 | 0.17 | -3.11 (inactive) | -0.446 (inactive) | -0.67 (inactive)
COCCOC(=O)N1C(=O)[C@@]2(c3cc(C#CCC(C(=O)OC)C(=O)OC)ccc31)[C@H](C(=O)Nc1nc3ccccc3s1)[C@H]1C(=O)O[C@H](c3ccccc3)[C@H](c3ccccc3)N1[C@@H]2c1ccc(OCCO)cc1 | 1.7 (inactive) | 0.768 | -1.85 | 1.46 (inactive) | -0.0393 (inactive) | 0.611 (inactive)
COc1ccc(C#Cc2ccc3c(c2)[C@]2(C(=O)N3)[C@H](C(=O)O)[C@H]3C(=O)O[C@H](c4ccccc4)[C@H](c4ccccc4)N3[C@@H]2c2ccccc2OCCO)cc1 | 1.89 (inactive) | 0.833 | -2.15 | -3 (inactive) | 0.135 (inactive) | 0.175 (inactive)
